Data on 13 compounds can be found in PubChem BioAssay (NCATS).

Results filed as inconclusive are left out. A call without a number means that no potency is given here. The source made the active and inactive calls. Calls come from the whole dose curve; as a rule, active = well fitted inhibition curve with a large enough effect; inconclusive = small, poorly fitted or top-dose-only effect; inactive = flat fitted curve, though single readings scatter.
Potency is the fitted concentration of half-maximal effect.

The assay concerns CP291. In words: qHTS profiling for inhibitors of Plasmodium falciparum proliferation (AID 504749). Note: nearly all actives have a fitted effect of over 60% in size. Particulars: P. falciparum in erythrocytes, SYBR Green DNA, 72 h; series mostly up to 28.7 µM. An outline of the steps: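 Infected RBCs, 0.3% parasitemia/2.5% Hct final; cpd 72 h, 37 C, 5% CO2; lysis buffer with saponin/triton/SYBR Green I, o/n RT dark; FI 485/535; norm. to artemisinin (0.29 uM) and DMSO.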
For orientation: qHTS replaces the single test concentration by a dilution series.
For `CCCCCCNC(=O)n1cc(F)c(=O)[nH]c1=O`, the Potency is 12 µM (active).

For the compound `CCOc1cc(N)c(Cl)cc1C(=O)NCC1CN(Cc2ccc(F)cc2)CCO1` (stereo not drawn), the Potency is 12 µM (active).

Regarding `CC(C)(C)C(=O)OCOP(=O)(COCCn1cnc2c(N)ncnc21)OCOC(=O)C(C)(C)C`, the Potency entry is “inactive”.

`COc1cc2c(Nc3ccc(Br)cc3F)ncnc2cc1OCC1CCN(C)CC1`: the Potency was 3.79 µM (active).

Regarding `COc1ccc(C(=O)CC(=O)c2ccc(C(C)(C)C)cc2)cc1`, the Potency result was “inactive”.

As to `CCCCOc1ccc(CC(=O)NO)cc1`, the Potency is 3.22 µM (active).

As to `CCC(C)(C)c1ccc(CC(C)CN2C[C@@H](C)O[C@@H](C)C2)cc1` (stereo partly drawn), the Potency result was “inactive”.

On to `CNCC[C@H](Oc1cccc2ccccc12)c1cccs1`, for which the Potency entry is “inactive”.

Turning to `N[C@@H](Cc1ccc(O)c(O)c1)C(=O)O`, the Potency entry was “inactive”.

Consider `CCCc1cc(C(N)=S)ccn1`, for which the Potency entry was “inactive”.

For `CC1=CC(=O)c2ccccc2C1=O`, the Potency entry was “inactive”.

On to `CN(Cc1cc(Br)cc(Br)c1N)C1CCCCC1`, for which the Potency entry is “inactive”.

Take `CCCc1nc(C)c2c(=O)[nH]c(-c3cc(S(=O)(=O)N4CCN(CC)CC4)ccc3OCC)nn12`: the Potency entry is “inactive”.
